Assay results: publication PMC12820563, “FoxP3 forms a head-to-head dimer in vivo and stabilizes its multimerization on adjacent microsatellites”
The full ranking holds about 16,000 sequences; the median of “rpm ratio (pull-down/input)” is about 0.5, and the highest 2% start at about 5.5. The list comes from a sample in which the highest values are over-represented; it also holds similar and randomly drawn sequences.

molecular target: T1, MBP-FoxP3dN (Mus musculus, UniProt Q99JB6 188-423); experiment: PD-seq (MBP pull-down with sequencing); 20 mM Tris-HCl pH 7.5, 100 mM NaCl, 1.5 mM MgCl2, 0.4 uM protein, 0.1 uM dsDNA library, 30 min, room temperature, amylose pull-down; high values mean tight binding; details: protein: recombinant; tags: His6-MBP; chain copies: 2; dsDNA, one strand shown
T1 sequence: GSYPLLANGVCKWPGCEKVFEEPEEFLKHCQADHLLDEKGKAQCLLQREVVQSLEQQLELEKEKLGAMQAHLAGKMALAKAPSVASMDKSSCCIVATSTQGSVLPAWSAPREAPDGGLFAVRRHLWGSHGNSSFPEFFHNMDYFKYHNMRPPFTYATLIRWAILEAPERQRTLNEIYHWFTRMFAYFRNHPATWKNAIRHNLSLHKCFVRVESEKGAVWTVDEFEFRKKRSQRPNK
Summary of the method: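 A fragment of mouse FoxP3 or FoxP1 without its N-terminus, carrying a His6-MBP tag and produced in E. coli, was combined at 0.4 µM with a 0.1 µM degenerate double-stranded DNA library filled in with Klenow. The mixture sat for 30 min at room temperature in Tris pH 7.5 buffer containing NaCl and MgCl2. Protein–DNA complexes were captured on amylose resin, washed three times, and the DNA was freed with proteinase K, barcoded by PCR and sequenced on Illumina. Binding is expressed as reads-per-million enrichment of pull-down over input, with replicates pooled.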

How did the binding signal turn out when “GATGATTGTTCTCCCAGCTGATGAATTTACCGGATCGAGTAAACAAATTTTCCTAATCTTTCTGTTCAAGCGCCATCTAC” was run?
Its binding signal is 0.251 RPM ratio (pull-down/input).

With “GATGATTGTTCTCCCAGCTGATGAATTCGCATGATCGAGTAAACAAATTTTCCTAATCTTTCTGTTCAAGCGCCATCTAC” as the sequence, how does the binding signal read?
Its binding signal is 0.877 RPM ratio (pull-down/input).

“GATGATTGTTCTCCCAGCTGATGAATTCTAAACTTCGAGTAAACAAATTTTCCTAATCTTTCTGTTCAAGCGCCATCTAC” was tested. Which binding signal did it give?
The binding signal was 0.381 RPM ratio (pull-down/input).

Which binding signal does the source give for “GATGATTGTTCTCCCAGCTGATGAATTGGGAACTTCGAGTAAACAAATTTTCCTAATCTTTCTGTTCAAGCGCCATCTAC” here?
The binding signal was 0.252 RPM ratio (pull-down/input).

With “GATGATTGTTCTCCCAGCTGATGAATTGTTGTGATCGAGTAAACAAATTTTCCTAATCTTTCTGTTCAAGCGCCATCTAC” as the sequence, how does the binding signal read?
Its binding signal is 6.31 RPM ratio (pull-down/input).

With “GATGATTGTTCTCCCAGCTGATGAATTGAGGACGTCGAGTAAACAAATTTTCCTAATCTTTCTGTTCAAGCGCCATCTAC” as the sequence, how does the binding signal read?
Its binding signal is 0.248 RPM ratio (pull-down/input).

“GATGATTGTTCTCCCAGCTGATGAATTCCATAGATCGAGTAAACAAATTTTCCTAATCTTTCTGTTCAAGCGCCATCTAC” was tested. Which binding signal did it give?
Its binding signal is 0.239 RPM ratio (pull-down/input).

Which binding signal does the source give for “GATGATTGTTCTCCCAGCTGATGAATTTGCAATTTCGAGTAAACAAATTTTCCTAATCTTTCTGTTCAAGCGCCATCTAC” here?
The binding signal was 2.77 RPM ratio (pull-down/input).

For “GATGATTGTTCTCCCAGCTGATGAATTATCCCACTCGAGTAAACAAATTTTCCTAATCTTTCTGTTCAAGCGCCATCTAC”, which binding signal is on record?
The binding signal was 0.322 RPM ratio (pull-down/input).

How did the binding signal turn out when “GATGATTGTTCTCCCAGCTGATGAATTCCGACTCTCGAGTAAACAAATTTTCCTAATCTTTCTGTTCAAGCGCCATCTAC” was run?
The binding signal was 2.16 RPM ratio (pull-down/input).

Which binding signal does the source give for “GATGATTGTTCTCCCAGCTGATGAATTTCCGTTATCGAGTAAACAAATTTTCCTAATCTTTCTGTTCAAGCGCCATCTAC” here?
Its binding signal is 0.615 RPM ratio (pull-down/input).

“GATGATTGTTCTCCCAGCTGATGAATTAGTTTCTTCGAGTAAACAAATTTTCCTAATCTTTCTGTTCAAGCGCCATCTAC” was tested. Which binding signal did it give?
The binding signal was 2.72 RPM ratio (pull-down/input).

Which binding signal does the source give for “GATGATTGTTCTCCCAGCTGATGAATTTAATTTGTCGAGTAAACAAATTTTCCTAATCTTTCTGTTCAAGCGCCATCTAC” here?
Its binding signal is 3.39 RPM ratio (pull-down/input).

For “GATGATTGTTCTCCCAGCTGATGAATTGGCGCATTCGAGTAAACAAATTTTCCTAATCTTTCTGTTCAAGCGCCATCTAC”, which binding signal is on record?
The binding signal was 6.97 RPM ratio (pull-down/input).

“GATGATTGTTCTCCCAGCTGATGAATTATATGCCTCGAGTAAACAAATTTTCCTAATCTTTCTGTTCAAGCGCCATCTAC” was tested. Which binding signal did it give?
The binding signal was 0.913 RPM ratio (pull-down/input).

How did the binding signal turn out when “GATGATTGTTCTCCCAGCTGATGAATTTGGGTGTTCGAGTAAACAAATTTTCCTAATCTTTCTGTTCAAGCGCCATCTAC” was run?
Its binding signal is 1.11 RPM ratio (pull-down/input).

For “GATGATTGTTCTCCCAGCTGATGAATTGATTCTCTCGAGTAAACAAATTTTCCTAATCTTTCTGTTCAAGCGCCATCTAC”, which binding signal is on record?
Its binding signal is 0.395 RPM ratio (pull-down/input).

“GATGATTGTTCTCCCAGCTGATGAATTATGTTTTTCGAGTAAACAAATTTTCCTAATCTTTCTGTTCAAGCGCCATCTAC” was tested. Which binding signal did it give?
Its binding signal is 6.33 RPM ratio (pull-down/input).

With “GATGATTGTTCTCCCAGCTGATGAATTATGATGATCGAGTAAACAAATTTTCCTAATCTTTCTGTTCAAGCGCCATCTAC” as the sequence, how does the binding signal read?
The binding signal was 1.63 RPM ratio (pull-down/input).

With “GATGATTGTTCTCCCAGCTGATGAATTAGTTAGGTCGAGTAAACAAATTTTCCTAATCTTTCTGTTCAAGCGCCATCTAC” as the sequence, how does the binding signal read?
The binding signal was 1.51 RPM ratio (pull-down/input).

For “GATGATTGTTCTCCCAGCTGATGAATTACGCAAATCGAGTAAACAAATTTTCCTAATCTTTCTGTTCAAGCGCCATCTAC”, which binding signal is on record?
The binding signal was 0.792 RPM ratio (pull-down/input).

With “GATGATTGTTCTCCCAGCTGATGAATTGCCATCCTCGAGTAAACAAATTTTCCTAATCTTTCTGTTCAAGCGCCATCTAC” as the sequence, how does the binding signal read?
Its binding signal is 0.935 RPM ratio (pull-down/input).

How did the binding signal turn out when “GATGATTGTTCTCCCAGCTGATGAATTAATTCTGTCGAGTAAACAAATTTTCCTAATCTTTCTGTTCAAGCGCCATCTAC” was run?
Its binding signal is 0.249 RPM ratio (pull-down/input).

“GATGATTGTTCTCCCAGCTGATGAATTATTTGTGTCGAGTAAACAAATTTTCCTAATCTTTCTGTTCAAGCGCCATCTAC” was tested. Which binding signal did it give?
Its binding signal is 2.76 RPM ratio (pull-down/input).

Which binding signal does the source give for “GATGATTGTTCTCCCAGCTGATGAATTTCAACTGTCGAGTAAACAAATTTTCCTAATCTTTCTGTTCAAGCGCCATCTAC” here?
Its binding signal is 0.377 RPM ratio (pull-down/input).

Which binding signal does the source give for “GATGATTGTTCTCCCAGCTGATGAATTATGATGTTCGAGTAAACAAATTTTCCTAATCTTTCTGTTCAAGCGCCATCTAC” here?
The binding signal was 3.29 RPM ratio (pull-down/input).

How did the binding signal turn out when “GATGATTGTTCTCCCAGCTGATGAATTATGTGTTTCGAGTAAACAAATTTTCCTAATCTTTCTGTTCAAGCGCCATCTAC” was run?
Its binding signal is 4.42 RPM ratio (pull-down/input).

With “GATGATTGTTCTCCCAGCTGATGAATTATGTTGGTCGAGTAAACAAATTTTCCTAATCTTTCTGTTCAAGCGCCATCTAC” as the sequence, how does the binding signal read?
Its binding signal is 6.57 RPM ratio (pull-down/input).

With “GATGATTGTTCTCCCAGCTGATGAATTAACAAATTCGAGTAAACAAATTTTCCTAATCTTTCTGTTCAAGCGCCATCTAC” as the sequence, how does the binding signal read?
Its binding signal is 0.494 RPM ratio (pull-down/input).

With “GATGATTGTTCTCCCAGCTGATGAATTGCTCAAATCGAGTAAACAAATTTTCCTAATCTTTCTGTTCAAGCGCCATCTAC” as the sequence, how does the binding signal read?
Its binding signal is 0.408 RPM ratio (pull-down/input).

“GATGATTGTTCTCCCAGCTGATGAATTTGTTTGTTCGAGTAAACAAATTTTCCTAATCTTTCTGTTCAAGCGCCATCTAC” was tested. Which binding signal did it give?
Its binding signal is 7.56 RPM ratio (pull-down/input).

“GATGATTGTTCTCCCAGCTGATGAATTTTATTTGTCGAGTAAACAAATTTTCCTAATCTTTCTGTTCAAGCGCCATCTAC” was tested. Which binding signal did it give?
The binding signal was 6.21 RPM ratio (pull-down/input).

How did the binding signal turn out when “GATGATTGTTCTCCCAGCTGATGAATTATGCTTGTCGAGTAAACAAATTTTCCTAATCTTTCTGTTCAAGCGCCATCTAC” was run?
Its binding signal is 4.71 RPM ratio (pull-down/input).

Which binding signal does the source give for “GATGATTGTTCTCCCAGCTGATGAATTATGTTCTTCGAGTAAACAAATTTTCCTAATCTTTCTGTTCAAGCGCCATCTAC” here?
Its binding signal is 1.3 RPM ratio (pull-down/input).

For “GATGATTGTTCTCCCAGCTGATGAATTATGTTCATCGAGTAAACAAATTTTCCTAATCTTTCTGTTCAAGCGCCATCTAC”, which binding signal is on record?
The binding signal was 1.09 RPM ratio (pull-down/input).

With “GATGATTGTTCTCCCAGCTGATGAATTATGTTGTTCGAGTAAACAAATTTTCCTAATCTTTCTGTTCAAGCGCCATCTAC” as the sequence, how does the binding signal read?
Its binding signal is 7.62 RPM ratio (pull-down/input).

“GATGATTGTTCTCCCAGCTGATGAATTATCTTGGTCGAGTAAACAAATTTTCCTAATCTTTCTGTTCAAGCGCCATCTAC” was tested. Which binding signal did it give?
Its binding signal is 0.323 RPM ratio (pull-down/input).

For “GATGATTGTTCTCCCAGCTGATGAATTATGTCTTTCGAGTAAACAAATTTTCCTAATCTTTCTGTTCAAGCGCCATCTAC”, which binding signal is on record?
The binding signal was 1.78 RPM ratio (pull-down/input).

How did the binding signal turn out when “GATGATTGTTCTCCCAGCTGATGAATTATGTTGATCGAGTAAACAAATTTTCCTAATCTTTCTGTTCAAGCGCCATCTAC” was run?
Its binding signal is 7.26 RPM ratio (pull-down/input).

With “GATGATTGTTCTCCCAGCTGATGAATTACGTTGGTCGAGTAAACAAATTTTCCTAATCTTTCTGTTCAAGCGCCATCTAC” as the sequence, how does the binding signal read?
The binding signal was 1.3 RPM ratio (pull-down/input).

“GATGATTGTTCTCCCAGCTGATGAATTTGCGCCTTCGAGTAAACAAATTTTCCTAATCTTTCTGTTCAAGCGCCATCTAC” was tested. Which binding signal did it give?
The binding signal was 3.88 RPM ratio (pull-down/input).

“GATGATTGTTCTCCCAGCTGATGAATTCGCGCCATCGAGTAAACAAATTTTCCTAATCTTTCTGTTCAAGCGCCATCTAC” was tested. Which binding signal did it give?
The binding signal was 2.63 RPM ratio (pull-down/input).

With “GATGATTGTTCTCCCAGCTGATGAATTATTACATTCGAGTAAACAAATTTTCCTAATCTTTCTGTTCAAGCGCCATCTAC” as the sequence, how does the binding signal read?
The binding signal was 0.591 RPM ratio (pull-down/input).

Which binding signal does the source give for “GATGATTGTTCTCCCAGCTGATGAATTGCGTCATTCGAGTAAACAAATTTTCCTAATCTTTCTGTTCAAGCGCCATCTAC” here?
Its binding signal is 2.09 RPM ratio (pull-down/input).

How did the binding signal turn out when “GATGATTGTTCTCCCAGCTGATGAATTTATGCGGTCGAGTAAACAAATTTTCCTAATCTTTCTGTTCAAGCGCCATCTAC” was run?
The binding signal was 1.09 RPM ratio (pull-down/input).

“GATGATTGTTCTCCCAGCTGATGAATTGTGTATTTCGAGTAAACAAATTTTCCTAATCTTTCTGTTCAAGCGCCATCTAC” was tested. Which binding signal did it give?
The binding signal was 5.82 RPM ratio (pull-down/input).

“GATGATTGTTCTCCCAGCTGATGAATTGTGCGTGTCGAGTAAACAAATTTTCCTAATCTTTCTGTTCAAGCGCCATCTAC” was tested. Which binding signal did it give?
The binding signal was 6.18 RPM ratio (pull-down/input).

“GATGATTGTTCTCCCAGCTGATGAATTGAGCGCCTCGAGTAAACAAATTTTCCTAATCTTTCTGTTCAAGCGCCATCTAC” was tested. Which binding signal did it give?
Its binding signal is 1.18 RPM ratio (pull-down/input).

With “GATGATTGTTCTCCCAGCTGATGAATTTGCCAACTCGAGTAAACAAATTTTCCTAATCTTTCTGTTCAAGCGCCATCTAC” as the sequence, how does the binding signal read?
The binding signal was 0.47 RPM ratio (pull-down/input).

With “GATGATTGTTCTCCCAGCTGATGAATTATACACGTCGAGTAAACAAATTTTCCTAATCTTTCTGTTCAAGCGCCATCTAC” as the sequence, how does the binding signal read?
Its binding signal is 0.65 RPM ratio (pull-down/input).
